Assay outcomes deposited in PubChem BioAssay by National Center for Advancing Translational Sciences (NCATS).
PINK1 modulator = modulators of PINK1 expression | AID 624263 | 0.2% of 410,000 active | Potency, µM (titrated, usually from 76.6 µM), inactives show top-dose activation (PINK1 increase), hits mostly activators | PINK1 immunofluorescence, high-content cytometry, 24 h; active = well fitted activation curve with a large enough effect; inconclusive = small, poorly fitted or top-dose-only effect; cell line not stated here; also: potency is read from the fitted curve at half-maximal effect; % of control where 0% means no effect; nearly all actives have a fitted effect of over 65% in size
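PINK1 protein, normally rapidly degraded, was detected by immunofluorescence after 24 hour compound treatment of a stable cell line. Titration data (5 concentrations) came from laser-scanning cytometry, with CCCP-treated wells as controls.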
SW480 rerep = induces DNA re-replication in SW480 colon adenocarcinoma cells | SW480 DNA re-replication, Hoechst DNA content imaging, 48 h | Potency, µM (doses to about 46.1 µM), for inactives: at the highest dose re-replication activation, actives largely listed as activators | 1.8% of 340,000 active | AID 624297; also: potency is read from the fitted curve at half-maximal effect; % of control where 0% means no effect; nearly all actives have a fitted effect of over 55% in size
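Image-based DNA-content assay: after two days of treatment, nuclei were labelled with the DNA dye Hoechst and imaged, and hits were compounds raising the count of nuclei showing high fluorescence intensity.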
S2 tox = reduces viability in counter-screen for ATXN expression inhibitors | AID 651635 | 0.49% of 400,000 active | S2 cells (HEK-293 line with an ATXN2-luciferase reporter) viability, CellTiter-Fluor protease fluorescence, 24 h | Potency, µM (highest dose often 56.7 µM), usual class: cytotoxic; also: potency is read from the fitted curve at half-maximal effect; nearly all actives have a fitted effect of over 40% in size
IL-1B inflam inh = inhibitors of inflammasome signaling (IL-1 beta secretion) | AID 743279 | THP-1 LPS/ATP IL-1B secretion, AlphaLISA, 16 h; active compounds read low | 4.7% of 360,000 active | activity change, % at 57.5 µM; in the data active = activity change below about -50%; inconclusive = mostly about -30% to -49%; also: % is scaled to controls: 0 for no effect and ±100 for the full control effect
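THP-1 cells pretreated 1 hr with compounds (up to 57.5 uM final), then stimulated with LPS (250 ng/mL final) plus ATP (1.25 mM final); secreted IL-1B measured by AlphaLISA after 16 hr, decreased signal indicating inhibition.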
MCF10A rerep = DNA re-replication induction in MCF 10a cells; MCF 10A DNA re-replication, Hoechst nuclear intensity, 48 h; Potency, µM (highest dose often 46.1 µM), without a hit: at the top dose activity, positive = re-replication, usual class: activators; 2.9% of 350,000 active; also: potency is read from the fitted curve at half-maximal effect; % of control where 0% means no effect; nearly all actives have a fitted effect of over 50% in size
ATXN2 expr inh = inhibitors of ATXN2 expression. HEK-293 ATXN2-luciferase reporter, luminescence, 24 h. Potency, µM (doses to about 57 µM), without a hit: at the top dose activity change, negative = inhibition, actives largely listed as inhibitors. 0.72% of 360,000 active; also: potency is read from the fitted curve at half-maximal effect; % is scaled to controls: 0 for no effect and ±100 for the full control effect; nearly all actives have a fitted effect of over 55% in size
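ATXN2-luciferase reporter cells (luciferase flanked by upstream and downstream ATXN2 gene portions) were treated 24 h at 37 °C with compounds at up to 57 uM. SteadyGlo luminescence gave expression; GF-AFC fluorescence gave viability.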
An asterisk follows results filed as active; i = inactive; ? = inconclusive; nt = no result given; [ ] = dose if it differs, or a comment. Most compounds without a hit are left out; they make up all but 7.1% or so of the library. Unless noted, calls follow the shape of the dose curve; as a rule, active = well fitted curve in the direction sought with a large enough effect; inconclusive = small, poorly fitted or top-dose-only effect, or another doubt; inactive = no such curve, though single readings can be large; an effect the other way counts as inactive or inconclusive.

SMILES	PINK1 modulator	SW480 rerep	S2 tox	IL-1B inflam inh	MCF10A rerep	ATXN2 expr inh
CCCCCCCCC(c1nc2ccccc2[nH]1)N1CCN=C1c1cc2ccccc2[nH]1 (configuration not stated)	-1.4%	nt	?	-66.3*	nt	?
CCOC(=O)COc1ccccc1/C=C1/NC(=O)NC1=O	-0.8%	0.6%	i	?	13.8%	-2.6%
COc1cc(OC)c(OC)cc1/C=C1\CCC(C2CCCC2)C1=O (configuration not stated)	0.2%	?	i	-50.7*	?	nt
Nc1cccc2c1C(=O)N(Cc1cccc(Cl)c1)C2=O	2.5%	?	nt	-11.8	16.4µM*	-16.1%
CCS(=O)(=O)c1nc(S(=O)(=O)c2ccc(C)cc2)c(NCCCN2CCOCC2)s1	0.7%	-3.6%	i	-11.5	-2.2%	-6.8%
COc1ccc(-c2ccc(/C=C(\NC(=O)c3ccccc3)C(=O)N3CCOCC3)o2)cc1	0.1%	0.5%	?	-56.7*	?	?
CCC(=O)Nc1ccc(/C(C)=N/NC(=O)c2c(Br)c(C)nn2C)cc1	9.3%	11.6%	i	-2.6	10.4%	-9.0%
Cn1c(Oc2ccc(F)cc2F)c(C=O)c2ccccc21	-0.8%	8.8%	i	-87.9*	5.0%	0.9%
Cc1ccc(C)c(C(=O)Nc2nc3ccccc3[nH]2)c1	3.0%	-2.4%	i	4.8	16.9%	-18.3%
O=C(/C=C/c1ccccc1)Nc1ccc2c(c1)OCCO2	-0.6%	3.7%	i	?	-3.7%	16.5%
COCCn1c(=O)c(C)nc2cncnc21	0.3%	nt	nt	nt	nt	nt
COc1cccc(CNC(=O)c2ccc(C)c(S(=O)(=O)N3CCOCC3)c2)c1	3.1%	-1.3%	i	-2.0	3.2%	1.1%
CCn1c(=O)cc(OCC(=O)N(C)c2cc(Cl)ccc2C)c2ccccc21	4.6%	nt	?	nt	nt	-8.4%
CCc1sc(C(=O)Nc2ccc(N3CCOCC3)cc2)cc1C	2.1%	14.3%	i	-64.1*	-18.7%	-9.3%
COc1ccc(S(=O)(=O)N2c3ccc(Cl)cc3[C@@](O)(c3ccccc3Cl)[C@H]2C(=O)N2CCC[C@@H]2C(N)=O)cc1OC	nt	nt	i	nt	nt	7.1%
Cc1ccc2nc3c(cc2c1)c(NC(=O)c1ccco1)nn3CC(C)C	8.7%	?	nt	-23.7	12.3%	-14.2%
Cc1cc(C)cc(SCc2noc(C(=O)NCc3ccccc3)c2C(=O)NCc2ccccc2)c1	0.0%	-30.2%	i	24.9	4.61µM*	1.2%
Cc1nc(-c2ccc(-n3nncc3-c3ccco3)cc2)cs1	-1.4%	-82.4%	i	-18.6	-1.8%	13.7%
Cc1ccc2c(c1)[C@H]1[C@H](CO2)[C@H](c2ccccc2)[C@]2(C)C(=O)Nc3ccccc3C(=O)N12	4.1%	9.2µM*	?	-60.2*	3.26µM*	?
O=C(NCc1ccc(Cl)cc1)C1CCCN(c2ncnc3c2nc2n3CCCCC2)C1 (configuration not stated)	1.5%	-8.4%	i	12.7	?	nt
Cc1cccc(NC(=O)C(=O)NCCc2sc(-c3ccccc3)nc2C)c1C	-0.7%	nt	i	nt	nt	8.5%
CC1(C)CC(=O)C2=C(C1)Oc1ncn(Cc3ccco3)c(=N)c1C2c1ccccc1 (configuration not stated)	-0.5%	9.1%	i	-20.2	-3.4%	-21.7%
Cc1ccc(C)c(S(=O)(=O)N2CCN(C(=O)CCC(=O)c3cc(C)sc3C)CC2)c1	0.1%	12.6%	?	-54.5*	18.8%	-24.4%
Cc1c(C(=O)N/N=C/c2ccccc2)[nH]c2ccc(Cl)cc12	1.8%	20.6µM*	?	29.0	14.6µM*	nt
Cc1ccc(-c2nc3ccc(C)cn3c2Cc2ccccn2)cc1	2.0%	nt	?	0.0	nt	-4.3%
SMILES	PINK1 modulator	SW480 rerep	S2 tox	IL-1B inflam inh	MCF10A rerep	ATXN2 expr inh
O=C(N/N=C/c1cccc2ccccc12)c1cccc(F)c1	2.4%	-2.9%	i	-63.1*	?	30.3%
Cc1cccc(OCc2n(CC(=O)OC3CC(C)CCC3C(C)C)c3ccccc3[n+]2C)c1 (configuration not stated)	-2.7%	?	nt	-97.6*	?	?
Cc1cc(O)c(C(C)C)cc1NC(=O)Nc1cccc2ccccc12	6.1%	-13.6%	i	-66.0*	18.3%	?
Cc1cnc(NC(=O)CN2CCN(c3ccccn3)CC2)s1	?	?	?	?	?	8.91µM*
Cc1nc(N/N=C/c2cccc(F)c2)cc(N2CCOCC2)n1	-1.1%	?	i	-96.7*	1.4%	-5.6%
CC1CCc2nc(NC(=O)c3ccco3)sc2C1 (configuration not stated)	0.0%	-3.6%	i	-25.0	2.0%	11.2µM*
Cc1ccccc1C(=O)N1CCN=C1SCc1ccc([N+](=O)[O-])cc1	0.4%	-7.3%	i	-77.3*	3.2%	-11.7%
COc1cc(C2C3=C(Nc4ncnn42)c2ccccc2CC3)cc(OC)c1OC (configuration not stated)	6.6%	0.82µM*	?	86.2	?	-19.1%
COc1ccccc1NS(=O)(=O)c1cccc(-n2c(O)c(C=Nc3ccccc3C(=O)O)c3ccccc3c2=O)c1	0.1%	4.1%	20µM*	34.0	18.0%	-19.2%
Nc1ccc(S(=O)(=O)Nc2cnc3ccccc3n2)cc1	0.0%	-51.4%	i	10.2	-5.4%	9.0%
O=C1CC(c2ccccc2)Oc2ccccc21 (configuration not stated)	1.8%	5.0%	i	?	-25.4%	27.2%
Cc1ccc(CNC(=O)CCS(=O)(=O)c2cc3c4c(c2)CCN4C(=O)CC3)cc1	-1.1%	nt	i	nt	nt	9.3%
COc1cc(=O)n2c(c1C(=O)N(C)Cc1nccs1)CCN(Cc1cc3ccccc3s1)CC2	1.0%	nt	i	nt	nt	nt
Cc1cccc(C)c1NC(=O)/C(C#N)=C/c1ccsc1	1.7%	1.46µM*	?	-1.4	?	-32.3%
CCOc1ccc(Nc2ccc(S(=O)(=O)N3CCN(C)CC3)cc2[N+](=O)[O-])cc1OCC	1.9%	-3.9%	i	-19.8	-2.8%	nt
O=C(/C=C/c1ccco1)Oc1cc(Br)cc(/C=N/NC(=O)c2ccccc2O)c1	?	0.731µM*	i	55.9	?	?
O=S(=O)(c1ccc(-n2cnnn2)cc1)N1CCN(c2cccc(C(F)(F)F)c2)CC1	1.6%	nt	nt	nt	nt	nt
CC1CN(c2sc(S(C)(=O)=O)nc2S(=O)(=O)c2ccc(Cl)cc2)CC(C)O1 (configuration not stated)	1.6%	?	i	-64.3*	-0.2%	-7.5%
Cc1cc(-c2ccccc2)nc(N/N=C/c2ccccc2)n1	5.9%	12.2%	i	-7.1	21.3%	?
